According to PubChem BioAssay:
Calls of active or inactive are those of the source.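 Rule for the calls, unless noted: active = viability at or under a set limit in both replicates, limit being median viability minus 3 SD (cut at about 48% in these data, passing the limit was not always enough); inconclusive = at or under the limit in just one replicate; inactive = at or above the limit in both replicates.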

Columns and labels:
[1] = Her2 expression decrease, cell viability multiplex – SKBR3 breast tumor cells, AlphaScreen, ATP viability, primary screen (AID 461;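 active = Her2 level under about 52% in both replicate screens, with viability over 70% of control, limit read from the data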;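 for Her2 level: lower value means less Her2 protein in the cells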;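 for viability: percent of carrier control wells set as 100% viability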); conditions: SKBR3 Her2 protein level, 18-24 h, measured here: SKBR3 viability, ATP luminescence, at 10 µM
[2] = molecular target: Receptor tyrosine-protein kinase erbB-2 (Homo sapiens) (UniProt P04626); assay: as above; conditions: 18-24 h, at 10 µM, stronger effect = lower value
Receptor tyrosine-protein kinase erbB-2 (Homo sapiens), sequence (P04626 whole entry, looked up): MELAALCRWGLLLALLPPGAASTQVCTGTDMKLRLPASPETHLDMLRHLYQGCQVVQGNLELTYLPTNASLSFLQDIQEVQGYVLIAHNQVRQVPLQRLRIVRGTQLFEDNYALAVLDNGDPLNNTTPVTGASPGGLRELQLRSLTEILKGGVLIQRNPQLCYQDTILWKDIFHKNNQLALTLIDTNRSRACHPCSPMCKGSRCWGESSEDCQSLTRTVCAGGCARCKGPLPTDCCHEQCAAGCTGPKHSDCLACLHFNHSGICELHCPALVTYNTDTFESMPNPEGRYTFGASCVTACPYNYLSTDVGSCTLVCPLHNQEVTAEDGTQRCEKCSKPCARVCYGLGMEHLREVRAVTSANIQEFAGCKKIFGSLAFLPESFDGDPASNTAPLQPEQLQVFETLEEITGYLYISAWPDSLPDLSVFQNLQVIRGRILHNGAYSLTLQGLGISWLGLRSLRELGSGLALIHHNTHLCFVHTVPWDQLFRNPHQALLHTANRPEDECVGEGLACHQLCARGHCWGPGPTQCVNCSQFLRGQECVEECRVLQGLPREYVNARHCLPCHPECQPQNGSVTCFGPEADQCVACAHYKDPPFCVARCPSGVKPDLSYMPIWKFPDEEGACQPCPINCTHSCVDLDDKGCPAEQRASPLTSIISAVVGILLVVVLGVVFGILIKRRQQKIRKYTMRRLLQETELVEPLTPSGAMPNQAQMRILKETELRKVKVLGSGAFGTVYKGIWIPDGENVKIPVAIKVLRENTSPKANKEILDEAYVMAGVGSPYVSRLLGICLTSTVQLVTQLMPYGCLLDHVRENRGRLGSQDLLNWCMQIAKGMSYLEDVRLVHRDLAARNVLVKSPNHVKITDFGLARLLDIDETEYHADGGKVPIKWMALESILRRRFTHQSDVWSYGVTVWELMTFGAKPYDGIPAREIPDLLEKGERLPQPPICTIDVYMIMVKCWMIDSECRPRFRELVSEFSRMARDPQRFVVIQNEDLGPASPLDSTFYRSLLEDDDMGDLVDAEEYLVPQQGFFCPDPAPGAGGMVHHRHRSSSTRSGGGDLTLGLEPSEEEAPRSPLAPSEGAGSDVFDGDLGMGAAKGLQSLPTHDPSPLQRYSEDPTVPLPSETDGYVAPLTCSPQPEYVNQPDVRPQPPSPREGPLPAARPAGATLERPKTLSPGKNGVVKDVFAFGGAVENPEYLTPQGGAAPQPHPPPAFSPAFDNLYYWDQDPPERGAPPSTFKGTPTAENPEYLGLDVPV

[3] = reduced viability of SK-BR-3 breast cancer cells – cell-based, 24 h, human, pilot screen (AID 572;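 active = viability at or below 10% of carrier control in both of two separate runs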;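 note: compound exposure lasted between 18 and 24 h rather than exactly 24 h; 100% = carrier-treated control wells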); conditions: SK-BR-3 viability, CellTiter-Glo luminescence, at 10 µM, stronger effect = lower value
[4] = HUVEC growth inhibition – cell-based, human, primary screen (AID 575;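 active = viability at or below 30% in both replicate assays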;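 note: 100% = median of untreated cell wells with 0.1% DMSO on each plate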); conditions: HUVEC proliferation, CellTiter-Glo luminescence, 72 h; at 10 µM; stronger effect = lower value
[5] = H69AR cell proliferation blockers – human, duplicate replicates, primary screen (AID 580); conditions: H69AR lung tumor cells viability, ATP luminescence, 72 h; at 10 µM; stronger effect = lower value;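 note: 100% = mean luminescence of untreated wells and 0% = no signal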
[6] = MRP1 drug-resistance reversers in H69AR cells – cell-based, doxorubicin co-treatment, pilot screen (AID 601;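 active = viability loss from added drug above about 55%, and viability with drug at most 40%, in both replicates, limit read from the data, passing the limit was not always enough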); conditions: CellTiter-Glo, 72 h, at 10 µM; for differential viability (reversal): stronger effect = higher value
[7] = yeast transport mutant growth inhibition pilot in 384-well plates, post-Golgi transport modulator project (AID 636; in the data active = inhibition above about 31%); conditions: absorbance 615 nm, about 18 h, stronger effect = higher value
[8] = growth suppression of yeast trafficking mutant, preliminary HTS, modulators of trafficking downstream of Golgi apparatus project, 1536-format plate, OD 615 nm (AID 637; in the data active = inhibition above about 30%); conditions: yeast transport mutant growth, absorbance 615 nm, 18 h; stronger effect = higher value
[9] = H69AR cells + 2 uM doxorubicin, measured here: viability with 2 uM doxorubicin, stronger effect = lower value
[10] = H69AR cells, compound alone cytotoxicity

Structure (SMILES) | viability [1] | Her2 level [2] | viability [3] | viability [4] | viability [5] | differential viability (reversal) ([6]; H69AR cells + 2 uM doxorubicin) | viability [6, 9] | viability [6, 10] | inhibition [7] | inhibition [8]
O=C(CC(Cc1ccccc1)C(=O)O)NCCc1ccc2c(c1)OCO2 (stereo not given) | 90.5% | 122% (inactive) | 90.5% (inactive) | 92% (inactive) | 100% (inactive) | 19.3% (inactive) | 80.8% | 100% | -3.82% (inactive) | -7.17% (inactive)
Cc1cc(C)n(C(=O)CCCCCC(=O)n2nc(C)cc2C)n1 | 116% | 86.5% (inactive) | 116% (inactive) | 105% (inactive) | 105% (inactive) | 10.8% (inactive) | 94.5% | 105% | -9.32% (inactive) | -2.86% (inactive)
CCCCCCC(=O)c1c(C)[nH]c(C(=O)OCC)c1C | 98% | 86.5% (inactive) | 98% (inactive) | 60.2% (inactive) | 92.7% (inactive) | 6.9% (inactive) | 85.8% | 92.7% | -5.73% (inactive) | 4.03% (inactive)
CCC(=O)Nc1cc(C)c(NC(=O)C23CC4CC(CC(C4)C2)C3)cn1 | 106% | 85% (inactive) | 106% (inactive) | 84.9% (inactive) | 107% (inactive) | 8.51% (inactive) | 98% | 107% | -3.65% (inactive) | -2.62% (inactive)
O=c1[nH]c2ccc(S(=O)(=O)N3CCN(C4CCCCC4)CC3)cc2[nH]c1=O | 90.5% | 104% (inactive) | 90.5% (inactive) | 91.8% (inactive) | 103% (inactive) | 9.67% (inactive) | 93.7% | 103% | 0.92% (inactive) | -12.6% (inactive)
CN(CC(O)COc1ccc(OCC(O)CN(C)C2CCCCC2)cc1)C1CCCCC1 (stereo not given) | 88% | 82% (inactive) | 88% (inactive) | 65.5% (inactive) | 89.9% (inactive) | 10.4% (inactive) | 79.5% | 89.9% | -5.66% (inactive) | 4.6% (inactive)
Oc1ccc(C=Nc2cccc3ncccc23)c(O)c1 | 103% | 84.5% (inactive) | 103% (inactive) | 80% (inactive) | 84.9% (inactive) | -3.45% (inactive) | 88.3% | 84.9% | -2.93% (inactive) | 0.81% (inactive)
COc1ccccc1C(=O)Nc1ccc(N2CCN(Cc3ccccc3)CC2)cc1 | 81.5% | 75.5% (inactive) | 81.5% (inactive) | 66.8% (inactive) | 89.6% (inactive) | 2.1% (inactive) | 87.5% | 89.6% | -5.2% (inactive) | 1.97% (inactive)
Cc1csc(NC(=O)CCS(=O)(=O)c2ccc(Br)cc2)n1 | 99.5% | 96.5% (inactive) | 99.5% (inactive) | 82.5% (inactive) | 73% (inactive) | -2.92% (inactive) | 75.9% | 73% | -0.81% (inactive) | 22.7% (inactive)
Cc1ccc(CNC(=O)C2CC(=O)OC23CCCC3)c(C)c1 (stereo not given) | 86% | 100% (inactive) | 86% (inactive) | 96.5% (inactive) | 106% (inactive) | 12.3% (inactive) | 94.1% | 106% | -5.89% (inactive) | 3.17% (inactive)
Cc1ccnc(NS(=O)(=O)c2ccc(NC(=O)Cc3cccs3)cc2)n1 | 94.5% | 111% (inactive) | 94.5% (inactive) | 87.6% (inactive) | 100% (inactive) | 8.61% (inactive) | 91.9% | 100% | 2.84% (inactive) | -2.79% (inactive)
Cc1ccccc1OCc1nnc(SCC(=O)NCc2ccccc2)n1C | 96% | 84.5% (inactive) | 96% (inactive) | 88.4% (inactive) | 104% (inactive) | 8.75% (inactive) | 95.2% | 104% | -4.66% (inactive) | -3.02% (inactive)
CCOC(=O)c1cccc(NC(=O)C2CCN(S(=O)(=O)c3cccs3)CC2)c1 | 75.5% | 96% (inactive) | 75.5% (inactive) | 60.7% (inactive) | 65% (inactive) | -7.91% (inactive) | 72.9% | 65% | -5.58% (inactive) | -3.81% (inactive)
COCCN(CCOC)C(=O)c1sc2nc(-c3ccccc3)cn2c1C | 93% | 78% (inactive) | 93% (inactive) | 82.4% (inactive) | 93.1% (inactive) | 10.4% (inactive) | 82.7% | 93.1% | -3.82% (inactive) | -5% (inactive)
CC(CN1CCCCC1)OC(=O)c1ccc2c(c1)OCO2 (stereo not given) | 104% | 96% (inactive) | 104% (inactive) | 99.1% (inactive) | 94.1% (inactive) | 7.31% (inactive) | 86.8% | 94.1% | -4.4% (inactive) | 6.72% (inactive)
CCC(=O)N1CCc2cc(S(=O)(=O)CCC(=O)Nc3nc(C)cs3)ccc21 | 106% | 85% (inactive) | 106% (inactive) | 90.5% (inactive) | 74.4% (inactive) | 7.69% (inactive) | 66.8% | 74.4% | -4.8% (inactive) | -5.9% (inactive)

Structure (SMILES) | viability [1] | Her2 level [2] | viability [3] | viability [4] | viability [5] | differential viability (reversal) ([6]; H69AR cells + 2 uM doxorubicin) | viability [6, 9] | viability [6, 10] | inhibition [7] | inhibition [8]
COc1cccc(OC)c1C(=O)N1CCOCC1 | 100% | 87.5% (inactive) | 100% (inactive) | 92.1% (inactive) | 100% (inactive) | 15% (inactive) | 85.1% | 100% | -1.84% (inactive) | -0.81% (inactive)
COc1ccc(CCNc2oc(-c3ccccc3OC)nc2C#N)cc1 | 88% | 106% (inactive) | 88% (inactive) | 86.4% (inactive) | 95.2% (inactive) | 0.34% (inactive) | 94.8% | 95.2% | -1.43% (inactive) | -11% (inactive)
COc1ccc(CC(=O)Nc2ccc(OC)c(NC(=O)c3ccco3)c2)cc1 | 91% | 106% (inactive) | 91% (inactive) | 85.8% (inactive) | 81.9% (inactive) | -9.55% (inactive) | 91.5% | 81.9% | 4% (inactive) | -2.38% (inactive)
COc1ccccc1C(=O)Nc1nc2ccc(S(C)(=O)=O)cc2s1 | 89.5% | 78% (inactive) | 89.5% (inactive) | 93.5% (inactive) | 79.5% (inactive) | -6.1% (inactive) | 85.6% | 79.5% | 0.64% (inactive) | -1% (inactive)
CC(=O)Nc1ccc(-c2cc3ccccc3o2)cc1 | 103% | 89% (inactive) | 103% (inactive) | 82.4% (inactive) | 95.9% (inactive) | 12% (inactive) | 83.9% | 95.9% | -6.44% (inactive) | -5.08% (inactive)
Cc1nc(SC2C=CS(=O)(=O)C2)n[nH]1 (stereo not given) | 104% | 88% (inactive) | 104% (inactive) | 99.7% (inactive) | 86.3% (inactive) | -13.9% (inactive) | 100% | 86.3% | -7.07% (inactive) | 3.11% (inactive)
O=C(NCC1CCCO1)c1ccc(N2CCCCC2)nc1 (stereo not given) | 91.5% | 109% (inactive) | 91.5% (inactive) | 113% (inactive) | 90.1% (inactive) | 4.52% (inactive) | 85.6% | 90.1% | 0.26% (inactive) | -2.83% (inactive)
O=C(c1ccccc1)N1CCN(CC2CC=CCC2)CC1 (stereo not given) | 82.5% | 79% (inactive) | 82.5% (inactive) | 102% (inactive) | 96.1% (inactive) | 2.54% (inactive) | 93.5% | 96.1% | -6.05% (inactive) | 2.5% (inactive)
O=C(NCCc1ccccc1)C1CCCN(S(=O)(=O)c2cccs2)C1 (stereo not given) | 89% | 91% (inactive) | 89% (inactive) | 112% (inactive) | 93.8% (inactive) | 7.11% (inactive) | 86.7% | 93.8% | 1.79% (inactive) | -0.33% (inactive)
CCn1c(SCC(=O)c2ccc(Cl)cc2)nnc1-c1ccoc1C | 118% | 104% (inactive) | 118% (inactive) | 98.2% (inactive) | 93.6% (inactive) | 4% (inactive) | 89.6% | 93.6% | -2.84% (inactive) | -0.98% (inactive)
CCOC(=O)C1CCN(C(=O)Nc2ccc3snnc3c2)CC1 | 96.5% | 88.5% (inactive) | 96.5% (inactive) | 92.2% (inactive) | 94.9% (inactive) | 5.87% (inactive) | 89% | 94.9% | -6.08% (inactive) | -0.67% (inactive)
Nc1nc2n(n1)C(c1cccc(Cl)c1)CC(c1ccc(F)cc1)N2 (stereo not given) | 86.5% | 97.5% (inactive) | 86.5% (inactive) | 106% (inactive) | 100% (inactive) | -10.5% (inactive) | 111% | 100% | -5.47% (inactive) | -0.83% (inactive)
CCOC(=O)N1CCC(NC(=O)C2CCCN2C(=O)OCc2ccccc2)CC1 (stereo not given) | 93% | 106% (inactive) | 93% (inactive) | 103% (inactive) | 90.7% (inactive) | -2.27% (inactive) | 93% | 90.7% | 2.89% (inactive) | -7.1% (inactive)
CC(=O)Nc1cccc(NC(=O)C2CCCN2C(=O)Nc2ccc(C)cc2)c1 (stereo not given) | 89% | 93.5% (inactive) | 89% (inactive) | 99.9% (inactive) | 100% (inactive) | 10.7% (inactive) | 89.7% | 100% | -0.68% (inactive) | -6.89% (inactive)
Cc1occc1C(=O)Nc1cccnc1 | 101% | 92% (inactive) | 101% (inactive) | 100% (inactive) | 97.7% (inactive) | 3.58% (inactive) | 94.1% | 97.7% | -7.73% (inactive) | 2.9% (inactive)
COc1ccc(C)cc1S(=O)(=O)N(C)CC(=O)Nc1ccc2c(c1)OCO2 | 129% | 98% (inactive) | 129% (inactive) | 92.7% (inactive) | 89.2% (inactive) | 1.07% (inactive) | 88.1% | 89.2% | -4.67% (inactive) | -4.92% (inactive)
